Assay [1] in a line: sensitizers of A549 cells to miR-34 induction, primary screen, imaging, A549 dox-inducible miR-34, nuclei and caspase counts (AID 1347080;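 active = compounds whose cell count with miR-34 switched on is under 0.7 times the count with it off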; note: test concentration not given here). To be noted: A549 miR-34 inducible, Hoechst nuclei count, 48 h.
Assay [2] can be described thus: survival rescue of mitochondrial mutant cells in low glucose, primary screen, MELAS cybrids, Rieske KO mouse fibroblasts, CellTiter-Glo (AID 1508586;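 active = mean z-score across replicates of 1.96 or higher in either the MELAS or the Rieske mutant cell line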;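 note: test concentration not given here; z relative to plate mean and SD of compound and empty wells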).
A short description of assay [3]: viability rescue of complex I mutant cybrids, primary screen, cell-based, galactose medium, ATP luminescence (AID 1645843).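 Note: positive z means more ATP and so rescue of galactose-driven cybrid death.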 To be noted: complex I mutant cybrid cells, 72 h, stronger effect = higher value.
Where [4] appears, read: stronger effect = lower value, cell number ratio, induced over uninduced.
The mark [5] stands for this setting: measured here: relative caspase fold change +Dox/-Dox.
Where [6] appears, read: measured here: total cells with miR-34 induction, stronger effect = lower value.
Where [7] appears, read: measured here: total cells without miR-34 induction.
[8] abbreviates: MELAS cybrid survival, CellTiter-Glo 48 h, stronger effect = higher value.
[9] abbreviates: Rieske KO mouse fibroblast survival, CellTiter-Glo 72 h.

Active and inactive are the calls of the source.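 Rule for the calls, unless noted: active = z-score of at least 1.8 in each of two replicates, scored against plate mean and spread of sample wells; inactive = the rest.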

As to `O=c1cc(-c2ccccc2)oc2ccccc12`, the figures for the fold change in assay [1] (setting [4]) and in assay [1] (setting [5]) were 0.858 (inactive) and 0.735, respectively. Further, the cell count was 7170 in assay [1] (setting [6]) and 8370 in assay [1] (setting [7]). The figures for the z-score in assay [2] (setting [8]), in assay [2] (setting [9]) and in assay [3] were 2.28 (active), 0.116 and 1.36 (inactive), respectively.

Turning to `CC(C)(CCl)C(=O)Nc1ccc(C(F)(F)F)cc1`, the fold change was 0.859 (inactive) in assay [1] (setting [4]) and 1.51 in assay [1] (setting [5]). Moreover, the cell count in assay [1] (setting [6]) was 8340; in assay [1] (setting [7]), 9720. Further, the z-score in assay [2] (setting [8]) is 0.804 (inactive); in assay [2] (setting [9]), 0.128; in assay [3], 0.14 (inactive).

With `CCSCCNc1nccc(-c2cn(C)nc2C)n1`, the values for the fold change in assay [1] (setting [4]) and in assay [1] (setting [5]) were 0.861 (inactive) and 2.06, respectively. The cell count in assay [1] (setting [6]) is 8420; in assay [1] (setting [7]), 9770. The z-score in assay [2] (setting [8]) was -0.242 (inactive); in assay [2] (setting [9]), 0.458; in assay [3] it was -0.585 (inactive).

As to `COc1ccccc1Cn1ncc2[nH]c(-c3ccccc3OC)nc21`, the fold change is 0.835 (inactive) in assay [1] (setting [4]) and 1.7 in assay [1] (setting [5]). In addition, the cell count in assay [1] (setting [6]) was determined as 7580; in assay [1] (setting [7]) it was 9090. In addition, the results for the z-score in assay [2] (setting [8]), in assay [2] (setting [9]) and in assay [3] were -0.341 (inactive), -0.0244 and 2.62 (active), respectively.

With `CCn1ncc(NC(=O)Cn2cc(-c3ncnc4ccsc34)cn2)n1`, the fold change was 0.848 (inactive) in assay [1] (setting [4]) and 1.75 in assay [1] (setting [5]). In addition, the cell count in assay [1] (setting [6]) was 8160; in assay [1] (setting [7]), 9620. The results for the z-score in assay [2] (setting [8]), in assay [2] (setting [9]) and in assay [3] were -0.432 (inactive), -0.147 and -0.53 (inactive), respectively.

As to `c1ccn2cc(CCNc3ncnc4nc[nH]c34)nc2c1`, the fold change is 0.837 (inactive) in assay [1] (setting [4]) and 1.9 in assay [1] (setting [5]). The cell count in assay [1] (setting [6]) amounted to 8280; in assay [1] (setting [7]), 9890. For the same compound, the z-score in assay [2] (setting [8]) was -0.607 (inactive); in assay [2] (setting [9]), -0.578; in assay [3] it was -0.4 (inactive).

Turning to `COc1ccc(OC)c2c1c(C)cc(=O)n2C`, the results for the fold change in assay [1] (setting [4]) and in assay [1] (setting [5]) were 0.823 (inactive) and 0.693, respectively. Further, the cell count stood at 8060 in assay [1] (setting [6]) and 9790 in assay [1] (setting [7]). The z-score in assay [2] (setting [8]) was -0.469 (inactive); in assay [2] (setting [9]), 0.131; in assay [3] it was -0.615 (inactive).

Regarding `CC(C)(N)c1cn(C2CCN(c3nc(N)nc4nc[nH]c34)CC2)nn1`, the figures for the fold change in assay [1] (setting [4]) and in assay [1] (setting [5]) were 0.945 (inactive) and 0.882, respectively. The cell count in assay [1] (setting [6]) was determined as 9180; in assay [1] (setting [7]), 9720. The z-score is 1.11 (inactive) in assay [2] (setting [8]), -0.203 in assay [2] (setting [9]) and -0.545 (inactive) in assay [3].

Take `Cc1cc2nc3[nH]c(=O)[nH]c(=O)c3nc2cc1C`: the fold change in assay [1] (setting [4]) was 0.917 (inactive); in assay [1] (setting [5]) it was 0.188. In addition, the cell count in assay [1] (setting [6]) came to 7820; in assay [1] (setting [7]) it was 8530. Moreover, the z-score in assay [2] (setting [8]) is 1.63 (inactive); in assay [2] (setting [9]), 0.292; in assay [3], 0.825 (inactive).

Turning to `OCCNc1ncnc2oc(-c3ccccc3)c(-c3ccccc3)c12`, the fold change is 0.989 (inactive) in assay [1] (setting [4]) and 0.446 in assay [1] (setting [5]). The figures for the cell count in assay [1] (setting [6]) and in assay [1] (setting [7]) were 5100 and 5160, respectively. Further, the figures for the z-score in assay [2] (setting [8]), in assay [2] (setting [9]) and in assay [3] were 0.83, 7.8 and -1.23 (inactive), respectively.

Turning to `CCCCCCCCCCCCCCCC(=O)NCC(=O)O`, the results for the fold change in assay [1] (setting [4]) and in assay [1] (setting [5]) were 0.908 (inactive) and 1.05, respectively. Also, the values for the cell count in assay [1] (setting [6]) and in assay [1] (setting [7]) were 9030 and 9940, respectively. Also, the z-score in assay [2] (setting [8]) is -0.0953 (inactive); in assay [2] (setting [9]), 0.105; in assay [3], 1.27 (inactive).

In the case of `CCCc1cn(CC2CCCN(C(=O)c3nc4ncccn4n3)C2)nn1` (stereo not drawn), the fold change in assay [1] (setting [4]) is 0.866 (inactive); in assay [1] (setting [5]), 1.31. Besides, the values for the cell count in assay [1] (setting [6]) and in assay [1] (setting [7]) were 9000 and 10400, respectively. The z-score was -0.289 (inactive) in assay [2] (setting [8]), -0.243 in assay [2] (setting [9]) and -0.51 (inactive) in assay [3].

Regarding `Nc1nc2ccccc2c(=O)[nH]1`, the fold change was 0.901 (inactive) in assay [1] (setting [4]) and 0.247 in assay [1] (setting [5]). Also, the cell count was found to be 8880 in assay [1] (setting [6]) and 9860 in assay [1] (setting [7]). The z-score in assay [2] (setting [8]) was 0.855 (inactive); in assay [2] (setting [9]), -0.798; in assay [3] it was 0.65 (inactive).

Consider `CCc1c(C)[nH]n(-c2nn[nH]n2)c1=O`, for which the fold change in assay [1] (setting [4]) was 0.897 (inactive); in assay [1] (setting [5]) it was 0.608. Moreover, the cell count in assay [1] (setting [6]) came out at 8110; in assay [1] (setting [7]), 9050. Besides, the z-score was -1.16 (inactive) in assay [2] (setting [8]), -0.864 in assay [2] (setting [9]) and 0.055 (inactive) in assay [3].

Turning to `CC(C)n1ncc(NC(=O)Cn2ccc(-c3ccc(C(F)(F)F)cc3)n2)n1`, the fold change is 0.965 (inactive) in assay [1] (setting [4]) and 1.03 in assay [1] (setting [5]). In addition, the results for the cell count in assay [1] (setting [6]) and in assay [1] (setting [7]) were 5250 and 5440, respectively. Further, the z-score was 1.15 (inactive) in assay [2] (setting [8]), -0.0246 in assay [2] (setting [9]) and 0.42 (inactive) in assay [3].

Take `Cc1ccc2c(c1)N(Cc1nc(C(C)(C)C)no1)C(=O)CO2`: the values for the fold change in assay [1] (setting [4]) and in assay [1] (setting [5]) were 1.19 (inactive) and 0.578, respectively. Moreover, the cell count is 6310 in assay [1] (setting [6]) and 5280 in assay [1] (setting [7]). The z-score is -0.543 (inactive) in assay [2] (setting [8]), -0.423 in assay [2] (setting [9]) and -0.52 (inactive) in assay [3].

For the compound `CCc1nc(NC(=O)N(C)CC2Cc3ccccc3O2)nn1C` (stereo not drawn), the fold change in assay [1] (setting [4]) was 0.87 (inactive); in assay [1] (setting [5]), 1.41. For the same compound, the figures for the cell count in assay [1] (setting [6]) and in assay [1] (setting [7]) were 9140 and 10500, respectively. Also, the z-score in assay [2] (setting [8]) is 0.229 (inactive); in assay [2] (setting [9]), -0.335; in assay [3], -0.515 (inactive).

Take `Cc1cc(-c2csc(Nc3ccc(C(=O)O)c(O)c3)n2)ccc1F`: the fold change in assay [1] (setting [4]) is 0.849 (inactive); in assay [1] (setting [5]) it was 0.325. Besides, the cell count in assay [1] (setting [6]) is 8200; in assay [1] (setting [7]), 9650. For the same compound, the figures for the z-score in assay [2] (setting [8]), in assay [2] (setting [9]) and in assay [3] were 2.38 (active), -0.525 and 1.02 (inactive), respectively.

For the compound `NNC(=O)c1ccc(-c2ccccc2Cl)o1`, the fold change in assay [1] (setting [4]) is 0.826 (inactive); in assay [1] (setting [5]), 0.386. Moreover, the cell count is 7740 in assay [1] (setting [6]) and 9360 in assay [1] (setting [7]). For the same compound, the z-score in assay [2] (setting [8]) is 0.702 (inactive); in assay [2] (setting [9]) it was -0.293; in assay [3], 0.765 (inactive).

`O=C1CCCc2occ(C(=O)N3CCc4[nH]nc(Cc5ccccc5)c4C3)c21`: the figures for the fold change in assay [1] (setting [4]) and in assay [1] (setting [5]) were 0.979 (inactive) and 0.441, respectively. For the same compound, the cell count in assay [1] (setting [6]) was determined as 9440; in assay [1] (setting [7]) it was 9640. Besides, the z-score in assay [2] (setting [8]) is -0.275 (inactive); in assay [2] (setting [9]), -0.284; in assay [3], -0.515 (inactive).

With `CCn1ccnc1CN(C)C(=O)c1cc(-c2cnc(N)nc2)nc2cc(C)ccc12`, the fold change was 0.962 (inactive) in assay [1] (setting [4]) and 1.43 in assay [1] (setting [5]). For the same compound, the values for the cell count in assay [1] (setting [6]) and in assay [1] (setting [7]) were 9170 and 9540, respectively. The z-score in assay [2] (setting [8]) was -0.0965 (inactive); in assay [2] (setting [9]), 0.497; in assay [3], 0.64 (inactive).

For the compound `CCn1ccnc1CN(C)C(=O)c1cc(-c2cnc(N)nc2)nc2c(C)cccc12`, the fold change in assay [1] (setting [4]) was 0.899 (inactive); in assay [1] (setting [5]), 1.48. Moreover, the results for the cell count in assay [1] (setting [6]) and in assay [1] (setting [7]) were 8320 and 9260, respectively. Further, the figures for the z-score in assay [2] (setting [8]), in assay [2] (setting [9]) and in assay [3] were -1.11 (inactive), 1.17 and 1.16 (inactive), respectively.

Turning to `O=C(O)c1ccc(O)cc1O`, the fold change was 0.891 (inactive) in assay [1] (setting [4]) and 0.246 in assay [1] (setting [5]). Further, the cell count came out at 8740 in assay [1] (setting [6]) and 9810 in assay [1] (setting [7]). The results for the z-score in assay [2] (setting [8]), in assay [2] (setting [9]) and in assay [3] were -0.11 (inactive), -0.1 and 0.565 (inactive), respectively.

For the compound `CCc1ccccc1-c1cc(C)nc(N)n1`, the fold change in assay [1] (setting [4]) was 0.887 (inactive); in assay [1] (setting [5]), 1.81. In addition, the cell count was 8420 in assay [1] (setting [6]) and 9490 in assay [1] (setting [7]). Further, the z-score was -0.131 (inactive) in assay [2] (setting [8]), -1.38 in assay [2] (setting [9]) and -0.555 (inactive) in assay [3].
